Values joined by “and” are separate entries in the source; they are usually repeats but may differ in a detail not shown here. Equal values may be shown once. Results filed as inconclusive are left out. Active and inactive are the calls of the source. Unless noted, the call rests on the fitted dose curve; in most records, active means well fitted curve in the direction sought with a large enough effect; inconclusive means small, poorly fitted or top-dose-only effect, or another doubt; inactive means no such curve, though single readings can be large; an effect the other way counts as inactive or inconclusive.
Experiments:
[1] = Cell Viability - SK-N-SH (AID 435; calls by dose curve;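 further: potency means the concentration at half of the fitted maximal effect; compound exposure lasted 40 h at 37 °C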); details: SK-N-SH neuroblastoma cell viability qHTS
Summary of the method: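 Luminescent ATP signal served as the viability read-out after 40 hours of compound treatment of human neuroblastoma SK-N-SH cells. Concentration-response data, scaled between DMSO and 100 uM tamoxifen, gave AC50 values by standard Hill modeling.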

[2] = Cell Viability - HUV-EC-C (AID 542); details: HUV-EC-C endothelial cell viability, qHTS; series mostly up to 92.2 µM; further: on the % scale 0 is the no-effect control and ±100 the full control effect; nearly all actives have a fitted effect of over 35% in size
Summary of the method: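 Decrease in cellular ATP, quantified by luciferase luminescence, reflects toxicity in normal human vascular endothelial HUV-EC-C cells given compound for 40 hr in complete culture medium. Values are AC50s from concentration-response curves.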

[3] = Cell Viability - H-4-II-E (AID 543); details: H-4-II-E rat hepatoma viability; series mostly up to 92.2 µM; further: on the % scale 0 is the no-effect control and ±100 the full control effect; nearly all actives have a fitted effect of over 35% in size
Summary of the method: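 Here, cytotoxicity is measured in the rat hepatoma line H-4-II-E as loss of intracellular ATP after 40 hr compound treatment, detected by luciferase luminescence.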

[4] = Cell Viability - SH-SY5Y (AID 544); details: SH-SY5Y neuroblastoma cell viability; viability change, negative = cytotoxic: at 92.2 µM (top of the series);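 further: 0% = DMSO alone and -100% = 100 µM tamoxifen; nearly all actives have a fitted effect of over 55% in size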
Summary of the method: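 Cytotoxicity is scored as a concentration-dependent fall in intracellular ATP in human SH-SY5Y cells treated 40 hr in complete culture medium. Potency is expressed as AC50 from a Hill equation fit.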

[5] = Cell Viability - Renal Proximal Tubule (AID 545); details: renal proximal tubule cells viability; series mostly up to 91.7 µM;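 further: 0% = DMSO only and -100% = 100 µM tamoxifen; nearly all actives have a fitted effect of over 40% in size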
Summary of the method: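 Luminescent ATP signal (CellTiter-Glo) served as the viability read-out after 40 hr compound exposure of freshly isolated rat proximal tubule cells at 37 °C. Concentration-dependent ATP loss was fitted with the Hill equation to give AC50.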

[6] = Cellular Toxicity (caspase-3) H-4-II-E (AID 663); details: H-4-II-E rat hepatoma; Potency: caspase-3 activation; series mostly up to 92.2 µM;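 further: 0% = DMSO basal and 100% = 100 µM tamoxifen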
Summary of the method: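 Apoptosis induction is scored as increased luminescence from caspase 3/7 substrate cleavage in rat hepatoma H-4-II-E cells exposed to compound for 16 hr. Activity is scaled between DMSO and 100 uM tamoxifen.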

[7] = Cell Viability - LYMP2-001 (AID 921); details: LYMP2-001 lymphoblastoid cell viability; series mostly up to 92.2 µM;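 further: cells exposed to compound for 24 h at 37 °C; 0% = DMSO only and full inhibition = tetraoctylammonium bromide control wells; nearly all actives have a fitted effect of over 70% in size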
Summary of the method: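 Steps: seed 2500 lymphoblastoid cells/well; 5 hr, 37 C; add compound; 24 hr, 37 C; CellTiter-Glo reagent, 30 min room temperature; read luminescence. Concentration-response modeled by Hill equation for AC50.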

[8] = Cell Viability - LYMP2-019 (AID 973); details: LYMP2-019 lymphoblastoid cell line viability; series mostly up to 92.2 µM;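 further: cells exposed to compound for 24 h at 37 °C; 0% = DMSO alone and full effect = 92 µM tetraoctylammonium bromide; nearly all actives have a fitted effect of over 55% in size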
Summary of the method: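 Cells plated at 2500/well and allowed 5 hr at 37 C before compound addition. After 24 hr incubation, CellTiter-Glo reagent was added, plates sat 30 min at room temperature, and luminescence was recorded.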

[9] = Cell Viability - LYMP2-023 (AID 975); details: LYMP2-023 lymphoblastoid cell viability; series mostly up to 92.2 µM;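 further: cellular ATP measured by luciferase luminescence as viability proxy; cells exposed to compound for 24 hours at 37 °C; plate controls were DMSO only for no effect and 92 µM tetraoctylammonium bromide control for full effect; nearly all actives have a fitted effect of over 55% in size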
Summary of the method: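 Concentration-dependent drop in intracellular ATP measures acute cytotoxicity in a human lymphoblastoid line treated for 24 hours in complete culture medium. AC50 values are taken from Hill-equation fits of qHTS data.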

[10] = Cell Viability - LYMP2-006 (AID 978); details: LYMP2-006 lymphoblastoid cell viability, qHTS; series mostly up to 92.2 µM;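 further: cells exposed to compound for 24 hours; on the % scale 0 is the no-effect control and ±100 the full control effect; nearly all actives have a fitted effect of over 60% in size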
Summary of the method: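 Cells are seeded at 2500 per well and rested 5 hr at 37 C. Compounds are added across a concentration series for 24 hr at 37 C, after which ATP is quantified by luciferase luminescence.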

[11] = Cell Viability - LYMP2-010 (AID 981); details: LYMP2-010 lymphoblastoid cell viability, qHTS; series mostly up to 92.2 µM;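 further: cells exposed to compound for 24 hours at 37 °C; on the % scale 0 is the no-effect control and ±100 the full control effect; nearly all actives have a fitted effect of over 55% in size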
Summary of the method: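 Acute toxicity is scored as a concentration-dependent loss of cellular ATP in human lymphoblastoid cells after 24 hr compound exposure in complete medium. Tetraoctylammonium bromide is the positive control.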

[12] = Cell Viability - LYMP2-012 (AID 982); details: LYMP2-012 lymphoblastoid cell viability qHTS; series mostly up to 92.2 µM
[13] = Cell Viability - LYMP2-020 (AID 986); details: series mostly up to 92.2 µM
Summary of the method: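 Acute cytotoxicity in a human lymphoblastoid line is scored as a concentration-dependent fall in cellular ATP after 24 hr at 37 C in complete medium. The positive control is tetraoctylammonium bromide, and potency is given as Hill-fit AC50.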

[14] = biological target: Peroxisome proliferator-activated receptor gamma (Homo sapiens) (UniProt P37231); experiment: qHTS assay for small molecule agonists of peroxisome proliferator-activated receptor gamma signaling (AID 588536; active means well fitted curve in the direction sought with a large enough effect in the signal ratio, with a control signal flat, not every such curve was filed as active; the % refers to the signal ratio;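 further: 0% = DMSO basal wells and 100% = rosiglitazone at 2 µM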); details: HEK293 PPARg-UAS-bla, beta-lactamase ratio, 16 h, percent of rosiglitazone response, DMSO as zero; series mostly up to 76.7 µM
Summary of the method: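 Ratiometric blue/green fluorescence (405 nm excitation; 460 and 530 nm emission) from CCF4-loaded HEK293 reporter cells serves as signal. Exposure to test compounds lasts 16 h at 37 C in medium containing 1% charcoal/dextran-treated serum.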

[15] = biological target: Retinoic acid receptor RXR-alpha (Homo sapiens) (UniProt P19793); experiment: qHTS assay for small molecule antagonists of retinoid X receptor alpha signaling (AID 588546; active means well fitted inhibition curve with a large enough effect in the signal ratio, with a control signal flat, not every such curve was filed as active; the % refers to the signal ratio;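 further: cells stimulated with 9-cis-retinoic acid as agonist; on the % scale 0 is the no-effect control and ±100 the full control effect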); details: HEK293T RXRa-UAS-bla, beta-lactamase ratio, antagonist mode
Summary of the method: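 Beta-lactamase reporter inhibition, read as CCF4 fluorescence ratio (ex 405, em 460/530 nm) after 2 h at RT. HEK293T UAS-bla cells, 2500/well, were stimulated with 9-cis-RA at 500 or 100 nM final alongside test compound for 18 h at 37 C.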

[16] = qHTS assay for small molecule activators of the nuclear factor-kappa B (NF-kB) signaling pathway (AID 651749; active means well fitted activation curve with a large enough effect in the signal ratio; the % refers to the signal ratio; further: % of control where 0% means no effect); details: NF-kB-bla ME-180 cells, beta-lactamase FRET ratio, 16 h; active compounds read high
Summary of the method: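 Stably transfected ME-180 line; NF-kB response element upstream of beta-lactamase. Treatment: compound or DMSO, 16 hr. Detection: fluorescent FRET substrate.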

[17] = Cell Viability - LYMP1-002 - Assay at 24 hr (AID 993); details: LYMP1-002 lymphoblastoid cells viability; series mostly up to 92.2 µM; further: on the % scale 0 is the no-effect control and ±100 the full control effect
Summary of the method: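 qHTS, LYMP1-002 lymphoblastoid, 24 h cpd, 37 C, CellTiter-Glo ATP luminescence; AC50 via Hill eq.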

[18] = qHTS assay for small molecule disruptors of the mitochondrial membrane potential - 1 hr assay (AID 651754; calls by dose curve; further: on the % scale 0 is the no-effect control and ±100 the full control effect; nearly all actives have a fitted effect of over 35% in size); details: series mostly up to 92.2 µM
Summary of the method: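 Steps: seed HepG2 cells and let attach overnight; pin-transfer compound or vehicle; incubate 1 hr at 37C; add Mito-MPS dye for 30 min; read two-channel fluorescence for monomer and aggregate forms.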

[19] = qHTS assay for cell viability of HEK293 cells (AID 743288); details: ATP luminescence (CellTiter-Glo), 18 h, active compounds read low; further: on the % scale 0 is the no-effect control and ±100 the full control effect; nearly all actives have a fitted effect of over 50% in size
Summary of the method: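 HEK293 parental, 2,000 cells/well; ≥5 h pre-incubation 37 C; pintool compound addition; 18 h, 37 C; CellTiter-Glo 30 min RT; luminescence read.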

[20] = qHTS assay for small molecule agonists of the antioxidant response element (ARE) signaling pathway measured by Nrf2-dependant transcriptional activity (AID 720636; active means well fitted curve in the direction sought with a large enough effect in the repeat runs; an effect the other way counts as inactive or inconclusive;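 further: HepG2 cells with an ARE-driven luciferase reporter; % of control where 0% means no effect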); details: ARE-luc HepG2, Nrf2 luciferase reporter, 16 h; series mostly up to 92.4 µM
Summary of the method: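 We exposed ARE-luc HepG2 cells, seeded in assay medium with 1% dialyzed FBS and allowed 6 hr to adhere, to test compounds overnight (16 hr, 37 C) before measuring luciferase with ONE-Glo.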

Chain of Retinoic acid receptor RXR-alpha (Homo sapiens) (P19793 whole entry, looked up): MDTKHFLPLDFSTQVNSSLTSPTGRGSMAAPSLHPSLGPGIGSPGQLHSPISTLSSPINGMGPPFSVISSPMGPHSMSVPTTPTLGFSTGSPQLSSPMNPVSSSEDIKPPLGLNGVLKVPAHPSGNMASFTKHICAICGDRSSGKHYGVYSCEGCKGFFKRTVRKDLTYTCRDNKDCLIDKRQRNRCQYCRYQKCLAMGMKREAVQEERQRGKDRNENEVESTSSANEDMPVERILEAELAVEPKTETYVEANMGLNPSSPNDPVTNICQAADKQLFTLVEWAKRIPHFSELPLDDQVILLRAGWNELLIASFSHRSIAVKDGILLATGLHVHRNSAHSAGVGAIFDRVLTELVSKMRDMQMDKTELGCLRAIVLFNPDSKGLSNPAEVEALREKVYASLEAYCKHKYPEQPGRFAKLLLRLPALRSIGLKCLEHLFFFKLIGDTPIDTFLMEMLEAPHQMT
Chain of Peroxisome proliferator-activated receptor gamma (Homo sapiens) (P37231 whole entry, looked up): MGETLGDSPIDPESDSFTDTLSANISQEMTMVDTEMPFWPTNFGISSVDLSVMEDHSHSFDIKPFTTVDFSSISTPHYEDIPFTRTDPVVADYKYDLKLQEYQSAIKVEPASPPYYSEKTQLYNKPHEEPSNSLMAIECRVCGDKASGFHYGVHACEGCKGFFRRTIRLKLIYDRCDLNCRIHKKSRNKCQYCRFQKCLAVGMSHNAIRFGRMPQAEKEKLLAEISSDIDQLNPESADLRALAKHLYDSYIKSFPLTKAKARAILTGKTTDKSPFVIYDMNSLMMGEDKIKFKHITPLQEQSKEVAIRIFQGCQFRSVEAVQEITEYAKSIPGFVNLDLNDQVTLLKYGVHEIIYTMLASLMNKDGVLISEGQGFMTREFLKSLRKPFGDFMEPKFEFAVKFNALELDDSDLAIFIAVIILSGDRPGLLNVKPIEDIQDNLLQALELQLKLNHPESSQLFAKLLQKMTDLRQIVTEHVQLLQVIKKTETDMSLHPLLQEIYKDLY

Cc1ccc(N)cc1Cl
inactive: Potency [1] > 92 µM | Potency [2] | Potency [3] | Potency [4] | outcome [5] | Potency [6] | Potency [7] | Potency [8] | Potency [9] | Potency [10] | Potency [11] | Potency [12] | Potency [13] | outcome [14] | max response [15] -11.5% | activation [16] -0.096%

CN=C=O
inactive: Potency [1] > 92 µM | Potency [2] | Potency [4] | outcome [5] | Potency [8] | Potency [10] | Potency [12] | Potency [17] | max response [15] 0.777% | Potency [18] | max response [19] 3.09%

NC1CCC(CC2CCC(N)CC2)CC1 (centres undefined)
inactive: Potency [1] > 92 µM | Potency [2] | Potency [3] | Potency [4] | outcome [5] | Potency [6] | Potency [8] | Potency [11] | Potency [12] | Potency [17] | outcome [14] | max response [15] -0.208% and 1.62% | activation [16] -0.779% and -0.659% | Potency [20] | max response [19] 7.87% and 2.31%

Cl/C=C/CCl
inactive: Potency [1] > 92 µM | Potency [2] | Potency [3] | Potency [4] | outcome [5] | Potency [7] | Potency [8] | Potency [9] | Potency [10] | Potency [11] | Potency [12] | Potency [13] | Potency [17] | outcome [14] | max response [15] 3.74% | activation [16] 0.574% | Potency [18] | Potency [20] | max response [19] 2.26%

O=C(O)C(Cl)(Cl)Br
inactive: Potency [1] > 92 µM | Potency [2] | Potency [3] | Potency [4] | outcome [5] | Potency [6] | Potency [7] | Potency [8] | Potency [9] | Potency [10] | Potency [11] | Potency [12] | Potency [13] | Potency [17] | outcome [14] | max response [15] 1% | Potency [18] | Potency [20] | max response [19] 5.15%

CNC(=O)O/N=C/C(C)(C)S(C)=O (centres undefined)
inactive: Potency [3] | outcome [5] | Potency [7] | Potency [8] | Potency [9] | Potency [10] | Potency [11] | Potency [12] | Potency [13] | Potency [17] | outcome [14] | max response [15] 12.4% and -11.4% | activation [16] -0.721% and -0.0233% | Potency [18] | Potency [20]

O=C(O)c1cc(Cl)ccc1Cl
inactive: Potency [1] > 92 µM | Potency [3] | Potency [4] | outcome [5] | Potency [6] | Potency [7] | Potency [8] | Potency [9] | Potency [10] | Potency [11] | Potency [12] | Potency [13] | Potency [17] | max response [15] -2.77% | Potency [20] | max response [19] -1.88%

CC(C)(Cl)Cl
inactive: Potency [1] > 92 µM | Potency [2] | Potency [4] | outcome [5] | Potency [8] | Potency [9] | Potency [10] | Potency [11] | Potency [12] | Potency [13] | outcome [14] | activation [16] 0.397% | Potency [18] | Potency [20]

CCCCOC(=O)c1ccccc1N
inactive: Potency [1] > 92 µM | Potency [2] | Potency [3] | Potency [4] | outcome [5] | Potency [6] | Potency [7] | Potency [8] | Potency [10] | Potency [11] | Potency [12] | Potency [13] | Potency [17] | outcome [14] | max response [15] 6.01% | activation [16] -0.998% | Potency [18] | Potency [20] | max response [19] -7.97%

— PubChem BioAssay (NCATS)
